# Screening results as filed in PubChem BioAssay.
# Pf Dd2 growth = inhibitors of Plasmodium falciparum Dd2 growth. P. falciparum Dd2 growth, SYBR Green, 72 h. Potency, µM (series often up to 28.9 µM), inactives show at the top dose activity, negative = inhibition, most hits filed as inhibitors. hit rate 4.3% among 120,000; active = well fitted inhibition curve with a large enough effect;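 note: plate controls were DMSO vehicle for no effect and reference drug for full effect; nearly all actives have a fitted effect of over 65% in size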
#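 Infected erythrocytes (Dd2, 0.3% parasitemia, 2.5% hematocrit final) are added to compound in RPMI-1640/Albumax II medium, grown 72 h at 37C in low oxygen, then lysed with saponin/Triton-X containing SYBR Green and read by fluorescence.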
# Numbers without * were called inactive; i = inactive; [ ] = remark or other dose. The entries come from a sample that favours hits as a whole. Potency is the fitted concentration of half-maximal effect.
SMILES,Pf Dd2 growth
CCCOc1ccc(-c2nc3ccc(-c4ccc(OC)c(OC)c4OC)cc3o2)cc1,10µM*
CCCCNC(=O)CSc1nc2ccccc2nc1Cc1ccccc1,-23%
O=C(NCC1CC1)c1cccc(OC2CN(C3CCSCC3)C2)c1,-9%
C=CCCC(CN1CCOCC1)Oc1ccc(-c2ccccc2)nn1 (stereo unspecified),-12%
N#Cc1ccc(C(=O)N2CCC(N3CCCC(C(=O)N4CCCC4)C3)CC2)cn1 (stereo unspecified),5%
O=C(COc1ccc(Cl)cc1)OCc1cc(=O)n2nc(-c3cccs3)sc2n1,-8%
Cc1ccc(CNC(=O)CCSCc2cnn(-c3ccccc3)c2-n2cccc2)cc1,-5%
O=C(NCCCN1CCN(c2ccccc2F)CC1)c1cc2c(Cl)nc3ccccc3c2s1,2.8µM*
Cc1ccc(CN2CCC3(C2)NC(=O)c2ccccc2CO3)cc1 (stereo unspecified),-21%[44.1 µM]
CCOc1ccccc1NC(=O)N(C)CCc1c(C)nn(CC)c1C,-2%
Cc1cc(N2CCN(CC3(O)CNCCOC3)CC2)n2ncnc2n1 (stereo unspecified),-1%
COCc1cc(C)n(CC(=O)Nc2cccc(C(C)=O)c2)c(=O)c1C#N,28%
O=C(Cn1cccc1-c1nc(-c2ccc3c(c2)OCO3)no1)NCc1ccc(F)cc1F,12%
O=C(Cn1c(=O)c2c(n1Cc1ccccc1)CN(Cc1ccccc1)CC2)NCc1ccc2c(c1)OCO2,-4%
CCN(CC)CCNC(=O)Nc1ccc2c(c1)N(Cc1ccccc1)C(=O)c1ccccc1S2,4µM*
CCOc1ccc(NC(=O)N2CCC(Oc3ncccc3C(=O)N3CCOCC3)C2)cc1 (stereo unspecified),i
CCOc1ccccc1N1CCN(C(=O)CN2CC3CC(C2)[C@H]2CCCC(=O)N2C3)CC1 (stereo partly specified),-28%
Cc1cc(C)nc(NC(=NCCc2c[nH]c3ccc(Cl)cc23)NC(=O)c2ccccc2C)n1,-4%
COc1cccc(N2CCN(C(=O)CCc3conc3-c3ccccc3)CC2)c1,-12%
C[C@H]1CCCN1C(=O)c1nnc(CNCCCn2ccnc2)n1-c1ccccc1,17%[44.1 µM]
COC(=O)[C@@H]1Cc2c([nH]c3ccccc23)[C@@H]2C[C@@H](NCCNC(C)=O)C[C@@H](c3ccc(F)c(F)c3)N12,0%
CC(=O)N1CCCC1c1nc(C2CN(S(=O)(=O)c3cccnc3)C2)no1 (stereo unspecified),-21%
Cc1cccc(CC(=O)N2CCC(Cc3nc(-c4ccccc4)no3)CC2)c1,i
CCCOc1ccc(C(=O)Nc2sc3c(c2C(=O)OCC)CCCCC3)cc1,i
Cc1ccc(CS(=O)(=O)NC2CCc3n[nH]c(=O)n3CC2)cc1C (stereo unspecified),11%
SMILES,Pf Dd2 growth
Cc1ccc(NC(=O)CN2C(=O)CCSc3ccc(S(=O)(=O)N4CCCC4)cc32)cc1,i
O=C(c1ccccc1)N1Cc2ccccc2CC2(CCN(CC3CCNC3)C2)C1 (stereo unspecified),3%
CCN1CCN(C(=O)c2cnn(-c3ccc(F)cc3F)c2C2CCN(C(=O)OC(C)(C)C)CC2)CC1,-6%
FC(F)Oc1ccccc1CN(CC1CCN(C2CCCC2)CC1)CC1CCCO1 (stereo unspecified),7.1µM*
O=C(Cn1ccn(-c2cccc(Cl)c2)c(=O)c1=O)c1ccc(F)cc1,-1%
CCOc1ccc(NC(=O)Cn2cc(C(=O)c3ccccc3)c3ccccc32)cc1,26%
O=C(O)CCC(=O)N1CC[C@H]2NC(=O)N(c3ccc(Oc4ccccc4)cc3)C(=O)[C@H]21,i
COc1ccc(C)cc1Nc1nc2c(S(=O)(=O)c3cc(C)ccc3C)nnn2c2ccsc12,-15%
O=C(NCc1ccccc1)c1cnc2n1CCN(Cc1cccs1)CC2,8%[44.1 µM]
CCc1ncc(C(=O)N2CCCC(Cc3nc4ccccc4[nH]3)C2)cn1 (stereo unspecified),0%
Cc1nn(-c2ccc(C(F)(F)F)cc2)c(C)c1[C@@H]1C=C[C@@H](NC(=O)CC2(CC(=O)O)CCCC2)C1,i
Cc1nc(-c2cccc(Cl)c2)n(CC(=O)Nc2cccc(C(C)C)c2)c(=O)c1CCO,5µM*
Cc1ccc(C)c(CN2C(=O)c3ccccc3S(=O)c3ccc(C(=O)NCCc4ccc(Cl)cc4)cc32)c1 (stereo unspecified),5µM*
COc1ccc(NC(=O)O[C@@H]2CO[C@H]3[C@@H]2OC[C@@H]3NS(=O)(=O)c2ccccc2C#N)cc1,i
O=C(CC(c1ccccc1)c1ccccc1Cl)N(Cc1cccnc1)C1CC1 (stereo unspecified),13µM*
CC(C)(C)NC(=O)N1CC(n2cc(C(=O)NCc3ccccc3)nn2)C1,i
CCN(CC1CCCN(CCc2cccc(OC)c2)C1)C(=O)c1cc(C)no1 (stereo unspecified),10µM*
Cc1ccc(-n2ncc(C(=O)Nc3ccc(C)c(F)c3)c2C2CCN(C(=O)OC(C)(C)C)CC2)cc1C,-16%
Cc1nc(C)c(C(=O)N2Cc3ccccc3C(O)C2)s1 (stereo unspecified),9%
CCc1ccc(-c2cn3c(n2)sc2cc(C(=O)NCCCc4ccccc4)ccc23)cc1,i
Cn1c(=O)c2nc3ccc(NC(=O)C(F)(F)F)cc3nc2n(C)c1=O,84%
O=C1CO[C@H]2CCN(Cc3cccc(OC(F)(F)F)c3)CC[C@@H]2N1Cc1c[nH]c2ccccc12,7.9µM*
Cc1ccccc1Nc1nn2c(=O)c3ccc(C(=O)NCC(C)c4ccccc4)cc3nc2s1 (stereo unspecified),13µM*
C[C@@H]1C(=O)O[C@H]2[C@H]1CC[C@@]1(C)Cc3sc(NC(=O)NC4CCCCC4)nc3[C@@H](C)[C@H]21,11µM*
O=C(c1ccncc1)N1CCC(C2CCN(Cc3ccccn3)C2)CC1 (stereo unspecified),14%
SMILES,Pf Dd2 growth
COc1cccc(CC(=O)N2C[C@@H](CO)[C@H](c3ccccn3)C2)c1,10%
COc1ccccc1N1CCN(C(=O)c2cc(-c3ccccc3O)on2)CC1,10%
COCCn1c(C)cc(O)c(C(c2ccc(F)cc2)N2CCN(c3ccccc3)CC2)c1=O (stereo unspecified),i
CN(C(=O)CN1C(=O)C(c2ccccc2)=NC12CCCCC2)c1ccccc1,i
COc1ccc(-c2nnc([C@H]3CCN(S(C)(=O)=O)C3)o2)cc1,13%[44.1 µM]
CCN(CC)Cc1ccc2c(c1)CN(C(=O)c1cccc(F)c1)CCO2,6.3µM*
CCC1Oc2ccc(NC(=O)c3ccccc3F)cc2CN(CCc2ccc(OC)c(OC)c2)C1=O (stereo unspecified),1.8µM*
COc1cc2c(cc1OC)C(CNC(=O)c1ccc(Cl)cc1)N(C(=O)Nc1cccc(F)c1)CC2 (stereo unspecified),-3%
CCn1cc(-c2ccc(F)cc2)cc1C(=O)NCc1cccnc1,-25%
CCc1nc2c(c(-c3ccc(Cl)cc3)n1)CCN(Cc1cc(C)on1)CC2,i
CC(C)c1cnc2c(c1SCC(=O)Nc1cccc(F)c1)c(=O)n(C)c(=O)n2C,-22%
COc1ccc([C@H]2C[C@@H](O)[C@@H](O)[C@@H]2NCc2cn(C)c3ccccc23)cc1,8.9µM*
Cc1cc(=O)n(CC(=O)Nc2cccc(C(F)(F)F)c2)c(N2CCOCC2)n1,i
O=c1oc2ccc3ccccc3c2cc1-c1nnc(Nc2cc(C(F)(F)F)ccc2Cl)s1,16%
O=C(NC1CCCN(c2cc(N3CCCC3)ncn2)C1)c1ccoc1 (stereo unspecified),3%[5.79 µM]
CCn1cc(S(=O)(=O)N2C[C@@H](Oc3ccccc3)C[C@H]2C(=O)N2CCOCC2)cn1,-4%
COc1ccc(C(=O)N2CC3CC(C2)[C@H]2CCCC(=O)N2C3)c(OC)c1 (stereo partly specified),-7%
